# Experiments:
# Test in all cases: DAPPL (digital affinity profiling via proximity ligation, sequencing); 10 mM Tris-HCl pH 7.5, 50 mM NaCl, 1 mM DTT, 4% glycerol, room temperature, 30 min; GST-TFs on glutathione beads, 16-mer random dsDNA library, 0.1% formaldehyde crosslink after washing; high values mean tight binding
# FEV = target: T1, FEV (Homo sapiens, UniProt Q99581 1-238); settings: protein: recombinant; tags: N-terminal GST; dsDNA, one strand shown
# T1 sequence: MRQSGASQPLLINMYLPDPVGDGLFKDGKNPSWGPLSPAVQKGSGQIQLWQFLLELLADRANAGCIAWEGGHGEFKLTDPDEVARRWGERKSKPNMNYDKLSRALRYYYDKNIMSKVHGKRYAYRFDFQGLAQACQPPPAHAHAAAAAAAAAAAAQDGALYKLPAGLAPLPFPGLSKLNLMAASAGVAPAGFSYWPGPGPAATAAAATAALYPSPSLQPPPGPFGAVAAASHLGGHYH
# Method in brief: (§1)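 Yeast served to express human transcription factors as GST fusions, which were then captured on glutathione beads and labelled with DNA barcodes. Pooled with a tag-only sample, they were incubated with 200 nmole of a 16-mer random double-stranded DNA library for 30 min at room temperature in Tris/NaCl/DTT/glycerol buffer, washed, crosslinked with 0.1% formaldehyde, ligated by proximity, amplified by PCR and sequenced. Dividing each hexamer's read frequency for a factor by its frequency for the tag-only sample gives the binding signal.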
# ETV5 = ETV5 (Homo sapiens, UniProt P41161 1-510); settings: protein: recombinant; tags: N-terminal GST; dsDNA, one strand shown
# Chain of ETV5 (P41161 whole entry): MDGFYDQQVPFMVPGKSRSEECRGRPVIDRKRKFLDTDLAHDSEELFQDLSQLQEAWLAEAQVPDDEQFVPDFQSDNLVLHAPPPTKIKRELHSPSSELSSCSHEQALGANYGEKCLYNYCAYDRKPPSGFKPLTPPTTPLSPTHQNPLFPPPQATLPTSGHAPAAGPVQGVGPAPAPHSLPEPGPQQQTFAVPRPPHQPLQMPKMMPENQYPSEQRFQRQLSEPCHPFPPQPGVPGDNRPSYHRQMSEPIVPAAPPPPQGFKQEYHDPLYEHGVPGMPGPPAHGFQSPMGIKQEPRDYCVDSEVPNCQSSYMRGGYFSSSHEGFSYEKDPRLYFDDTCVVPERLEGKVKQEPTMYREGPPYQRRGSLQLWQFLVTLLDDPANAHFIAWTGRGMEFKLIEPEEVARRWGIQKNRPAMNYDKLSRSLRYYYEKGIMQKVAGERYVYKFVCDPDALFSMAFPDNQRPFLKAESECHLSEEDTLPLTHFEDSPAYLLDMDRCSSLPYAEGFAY
# Method in brief: as §1
# HSF1 = HSF1 (Homo sapiens, UniProt Q00613 1-529); settings: protein: recombinant; tags: N-terminal GST; chain copies: 3; dsDNA, one strand shown
# Chain of HSF1 (Q00613 whole entry): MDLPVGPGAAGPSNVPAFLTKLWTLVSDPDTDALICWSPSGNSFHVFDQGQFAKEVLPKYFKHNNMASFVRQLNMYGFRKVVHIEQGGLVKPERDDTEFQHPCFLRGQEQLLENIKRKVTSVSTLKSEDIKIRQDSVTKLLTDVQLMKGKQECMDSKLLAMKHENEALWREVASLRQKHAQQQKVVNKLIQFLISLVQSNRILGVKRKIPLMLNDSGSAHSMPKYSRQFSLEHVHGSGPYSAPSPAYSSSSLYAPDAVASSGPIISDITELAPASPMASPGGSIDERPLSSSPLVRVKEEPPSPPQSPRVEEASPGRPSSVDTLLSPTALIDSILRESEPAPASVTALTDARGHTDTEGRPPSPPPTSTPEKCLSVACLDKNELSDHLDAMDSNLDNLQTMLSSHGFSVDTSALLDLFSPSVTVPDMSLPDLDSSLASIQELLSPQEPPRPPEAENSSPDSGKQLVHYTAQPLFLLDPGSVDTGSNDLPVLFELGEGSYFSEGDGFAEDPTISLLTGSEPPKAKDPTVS
# Method in brief: as §1
# SPIC = target: T2, SPIC (Homo sapiens, UniProt Q8N5J4 1-248); settings: protein: recombinant; tags: N-terminal GST; dsDNA, one strand shown
# T2 sequence: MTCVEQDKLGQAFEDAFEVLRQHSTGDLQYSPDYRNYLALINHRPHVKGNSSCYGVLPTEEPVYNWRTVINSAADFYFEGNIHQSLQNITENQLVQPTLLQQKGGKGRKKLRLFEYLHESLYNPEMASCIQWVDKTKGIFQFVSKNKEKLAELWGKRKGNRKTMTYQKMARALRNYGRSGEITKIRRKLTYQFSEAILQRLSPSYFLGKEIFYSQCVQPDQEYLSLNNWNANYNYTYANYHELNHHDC
# Method in brief: as §1
# ELF4 = ELF4 (Homo sapiens, UniProt Q99607 1-663); settings: protein: recombinant; tags: N-terminal GST; dsDNA, one strand shown
# Chain of ELF4 (Q99607 whole entry): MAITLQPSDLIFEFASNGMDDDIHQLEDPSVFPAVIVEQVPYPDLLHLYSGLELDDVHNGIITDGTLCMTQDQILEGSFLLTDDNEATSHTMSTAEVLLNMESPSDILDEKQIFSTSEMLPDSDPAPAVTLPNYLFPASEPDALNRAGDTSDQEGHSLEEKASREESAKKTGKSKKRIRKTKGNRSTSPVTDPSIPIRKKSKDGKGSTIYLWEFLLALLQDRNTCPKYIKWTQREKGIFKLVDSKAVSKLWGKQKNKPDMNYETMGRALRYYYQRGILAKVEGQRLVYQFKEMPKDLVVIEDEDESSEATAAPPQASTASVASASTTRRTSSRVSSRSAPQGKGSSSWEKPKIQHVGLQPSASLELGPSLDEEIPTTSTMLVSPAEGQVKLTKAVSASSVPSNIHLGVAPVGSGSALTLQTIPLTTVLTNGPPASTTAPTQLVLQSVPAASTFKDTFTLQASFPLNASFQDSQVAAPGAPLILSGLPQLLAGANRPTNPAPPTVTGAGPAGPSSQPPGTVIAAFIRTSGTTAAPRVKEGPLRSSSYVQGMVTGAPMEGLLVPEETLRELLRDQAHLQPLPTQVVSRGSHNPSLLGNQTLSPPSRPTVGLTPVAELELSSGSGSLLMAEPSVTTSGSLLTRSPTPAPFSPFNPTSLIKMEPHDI
# Method in brief: as §1
# ELK4 = target: T3, ELK4 (Homo sapiens, UniProt P28324-2 1-405); settings: protein: recombinant; tags: N-terminal GST; dsDNA, one strand shown
# T3 sequence: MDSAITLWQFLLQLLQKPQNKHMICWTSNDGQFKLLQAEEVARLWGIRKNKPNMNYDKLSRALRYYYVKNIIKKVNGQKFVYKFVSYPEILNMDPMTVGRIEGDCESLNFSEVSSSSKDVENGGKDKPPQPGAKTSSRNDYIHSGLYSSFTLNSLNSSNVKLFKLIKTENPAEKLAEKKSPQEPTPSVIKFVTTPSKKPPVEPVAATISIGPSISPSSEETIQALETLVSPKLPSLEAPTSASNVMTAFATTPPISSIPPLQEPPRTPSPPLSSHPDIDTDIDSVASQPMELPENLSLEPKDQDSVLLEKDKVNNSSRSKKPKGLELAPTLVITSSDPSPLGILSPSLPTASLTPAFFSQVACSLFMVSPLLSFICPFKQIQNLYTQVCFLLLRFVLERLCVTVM
# Method in brief: as §1
# ETV2 = target: T4, ETV2 (Homo sapiens, UniProt O00321 1-342); settings: protein: recombinant; tags: N-terminal GST; dsDNA, one strand shown
# T4 sequence: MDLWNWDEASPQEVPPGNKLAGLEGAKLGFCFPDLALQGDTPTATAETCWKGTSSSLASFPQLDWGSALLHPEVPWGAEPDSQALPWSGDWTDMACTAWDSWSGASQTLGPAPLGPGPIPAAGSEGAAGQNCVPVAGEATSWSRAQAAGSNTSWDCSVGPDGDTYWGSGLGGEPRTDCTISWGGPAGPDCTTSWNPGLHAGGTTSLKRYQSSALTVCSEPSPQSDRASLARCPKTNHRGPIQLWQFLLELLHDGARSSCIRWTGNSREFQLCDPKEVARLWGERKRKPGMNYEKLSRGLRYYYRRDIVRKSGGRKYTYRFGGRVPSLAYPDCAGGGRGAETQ
# Method in brief: as §1
# ELF3 = target: T5, ELF3 (Homo sapiens, UniProt P78545 1-371); settings: protein: recombinant; tags: N-terminal GST; dsDNA, one strand shown
# T5 sequence: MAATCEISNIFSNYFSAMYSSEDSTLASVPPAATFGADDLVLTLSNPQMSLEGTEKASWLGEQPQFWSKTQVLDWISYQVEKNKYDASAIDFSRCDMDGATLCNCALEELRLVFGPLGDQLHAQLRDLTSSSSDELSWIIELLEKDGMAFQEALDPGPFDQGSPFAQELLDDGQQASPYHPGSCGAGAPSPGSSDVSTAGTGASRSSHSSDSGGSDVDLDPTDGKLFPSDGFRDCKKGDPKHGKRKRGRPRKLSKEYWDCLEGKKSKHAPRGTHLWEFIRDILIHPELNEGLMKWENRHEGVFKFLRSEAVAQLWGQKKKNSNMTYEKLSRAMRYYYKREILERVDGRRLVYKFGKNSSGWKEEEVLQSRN
# Method in brief: as §1
# CRX = CRX (Homo sapiens, UniProt O43186 1-299); settings: protein: recombinant; tags: N-terminal GST; dsDNA, one strand shown
# Chain of CRX (O43186 whole entry): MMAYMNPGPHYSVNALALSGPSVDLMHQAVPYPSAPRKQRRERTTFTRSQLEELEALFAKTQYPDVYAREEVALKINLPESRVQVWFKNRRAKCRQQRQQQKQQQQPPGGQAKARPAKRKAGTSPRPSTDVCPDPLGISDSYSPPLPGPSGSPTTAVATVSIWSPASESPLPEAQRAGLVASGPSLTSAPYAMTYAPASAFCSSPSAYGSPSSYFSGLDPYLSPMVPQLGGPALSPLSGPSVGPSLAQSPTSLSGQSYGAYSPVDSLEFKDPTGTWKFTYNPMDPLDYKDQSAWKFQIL
# Method in brief: as §1
# ETV1 = ETV1 (Homo sapiens, UniProt P50549 1-477); settings: protein: recombinant; tags: N-terminal GST; dsDNA, one strand shown
# Chain of ETV1 (P50549 whole entry): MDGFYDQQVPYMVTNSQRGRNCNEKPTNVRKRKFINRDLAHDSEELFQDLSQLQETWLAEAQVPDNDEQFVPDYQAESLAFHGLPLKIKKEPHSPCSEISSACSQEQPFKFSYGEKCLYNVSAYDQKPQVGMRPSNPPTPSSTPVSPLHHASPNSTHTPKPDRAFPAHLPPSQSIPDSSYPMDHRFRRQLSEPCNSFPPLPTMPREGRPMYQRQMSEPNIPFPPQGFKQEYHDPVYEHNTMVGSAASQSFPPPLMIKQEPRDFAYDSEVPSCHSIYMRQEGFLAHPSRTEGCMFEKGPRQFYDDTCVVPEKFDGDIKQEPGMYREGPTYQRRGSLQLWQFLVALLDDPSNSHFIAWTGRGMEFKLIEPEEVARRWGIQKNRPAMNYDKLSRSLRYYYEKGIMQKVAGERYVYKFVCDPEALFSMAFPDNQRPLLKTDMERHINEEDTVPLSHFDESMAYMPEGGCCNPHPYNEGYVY
# Method in brief: as §1
# ERF = target: T6, ERF (Homo sapiens, UniProt P50548 1-548); settings: protein: recombinant; tags: N-terminal GST; dsDNA, one strand shown
# T6 sequence: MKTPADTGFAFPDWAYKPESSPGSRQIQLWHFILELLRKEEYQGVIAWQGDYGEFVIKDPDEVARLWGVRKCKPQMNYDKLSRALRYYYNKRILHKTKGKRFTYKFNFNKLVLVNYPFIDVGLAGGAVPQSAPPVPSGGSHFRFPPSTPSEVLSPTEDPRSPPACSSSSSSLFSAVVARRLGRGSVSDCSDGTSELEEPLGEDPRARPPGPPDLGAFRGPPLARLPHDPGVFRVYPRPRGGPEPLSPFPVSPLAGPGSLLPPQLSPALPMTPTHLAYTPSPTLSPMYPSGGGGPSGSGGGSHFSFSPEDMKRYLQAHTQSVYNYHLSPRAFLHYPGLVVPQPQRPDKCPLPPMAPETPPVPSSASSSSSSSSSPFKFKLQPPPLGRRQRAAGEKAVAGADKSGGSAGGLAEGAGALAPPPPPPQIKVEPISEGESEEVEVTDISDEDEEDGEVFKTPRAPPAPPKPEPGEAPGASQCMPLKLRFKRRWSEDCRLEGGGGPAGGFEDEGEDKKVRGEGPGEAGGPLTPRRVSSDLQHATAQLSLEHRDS
# Method in brief: as §1
# ETV3L = target: T7, ETV3L (Homo sapiens, UniProt Q6ZN32 1-361); settings: protein: recombinant; tags: N-terminal GST; dsDNA, one strand shown
# T7 sequence: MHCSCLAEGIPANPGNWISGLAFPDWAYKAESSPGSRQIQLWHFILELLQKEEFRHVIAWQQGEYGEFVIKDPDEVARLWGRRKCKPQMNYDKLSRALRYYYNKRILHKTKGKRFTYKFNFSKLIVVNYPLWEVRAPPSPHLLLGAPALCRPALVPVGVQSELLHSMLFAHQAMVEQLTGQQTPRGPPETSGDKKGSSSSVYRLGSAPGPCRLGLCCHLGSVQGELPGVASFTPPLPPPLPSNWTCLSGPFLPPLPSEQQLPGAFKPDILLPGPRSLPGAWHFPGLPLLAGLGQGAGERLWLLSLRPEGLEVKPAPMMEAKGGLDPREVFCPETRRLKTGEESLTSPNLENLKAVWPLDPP
# Method in brief: as §1
# ETS2 = target: T8, ETS2 (Homo sapiens, UniProt P15036 1-469); settings: protein: recombinant; tags: N-terminal GST; dsDNA, one strand shown
# T8 sequence: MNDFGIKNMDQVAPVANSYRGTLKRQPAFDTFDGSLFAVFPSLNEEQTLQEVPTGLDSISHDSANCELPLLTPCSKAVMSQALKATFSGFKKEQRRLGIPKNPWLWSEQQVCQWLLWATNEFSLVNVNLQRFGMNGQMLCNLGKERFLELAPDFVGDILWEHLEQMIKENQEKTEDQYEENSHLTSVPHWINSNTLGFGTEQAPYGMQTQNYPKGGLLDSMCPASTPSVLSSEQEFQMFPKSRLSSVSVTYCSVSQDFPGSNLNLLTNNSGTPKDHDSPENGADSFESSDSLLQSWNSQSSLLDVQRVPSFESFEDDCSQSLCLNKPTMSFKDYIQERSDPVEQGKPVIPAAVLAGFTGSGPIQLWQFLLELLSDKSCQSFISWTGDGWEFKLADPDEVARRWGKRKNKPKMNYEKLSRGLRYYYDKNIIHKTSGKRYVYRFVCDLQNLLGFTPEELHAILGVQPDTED
# Method in brief: as §1
# SPDEF = target: T9, SPDEF (Homo sapiens, UniProt O95238 1-335); settings: protein: recombinant; tags: N-terminal GST; dsDNA, one strand shown
# T9 sequence: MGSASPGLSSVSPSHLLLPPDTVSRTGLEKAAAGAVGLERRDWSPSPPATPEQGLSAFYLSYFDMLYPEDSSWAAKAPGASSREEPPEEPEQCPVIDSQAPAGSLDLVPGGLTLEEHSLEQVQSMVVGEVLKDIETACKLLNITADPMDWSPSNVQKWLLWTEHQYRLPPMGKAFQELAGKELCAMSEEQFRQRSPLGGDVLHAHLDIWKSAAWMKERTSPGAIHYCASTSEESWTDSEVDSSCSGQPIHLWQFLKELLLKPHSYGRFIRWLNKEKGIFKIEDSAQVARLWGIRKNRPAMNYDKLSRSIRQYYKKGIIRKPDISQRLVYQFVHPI
# Method in brief: as §1
# ETV7 = target: T10, ETV7 (Homo sapiens, UniProt Q9Y603 1-341); settings: protein: recombinant; tags: N-terminal GST; dsDNA, one strand shown
# T10 sequence: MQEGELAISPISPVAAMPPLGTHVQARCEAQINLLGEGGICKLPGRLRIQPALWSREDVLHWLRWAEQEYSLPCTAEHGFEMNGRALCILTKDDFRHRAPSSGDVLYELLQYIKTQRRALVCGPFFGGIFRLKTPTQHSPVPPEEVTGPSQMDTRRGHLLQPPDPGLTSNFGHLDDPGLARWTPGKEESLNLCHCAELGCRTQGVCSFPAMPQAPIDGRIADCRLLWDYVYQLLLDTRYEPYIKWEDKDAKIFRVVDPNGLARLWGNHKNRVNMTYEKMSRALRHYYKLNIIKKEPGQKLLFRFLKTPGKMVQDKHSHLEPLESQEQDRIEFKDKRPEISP
# Method in brief: as §1
# ELF5 = target: T11, ELF5 (Homo sapiens, UniProt Q9UKW6-2 1-255); settings: protein: recombinant; tags: N-terminal GST; dsDNA, one strand shown
# T11 sequence: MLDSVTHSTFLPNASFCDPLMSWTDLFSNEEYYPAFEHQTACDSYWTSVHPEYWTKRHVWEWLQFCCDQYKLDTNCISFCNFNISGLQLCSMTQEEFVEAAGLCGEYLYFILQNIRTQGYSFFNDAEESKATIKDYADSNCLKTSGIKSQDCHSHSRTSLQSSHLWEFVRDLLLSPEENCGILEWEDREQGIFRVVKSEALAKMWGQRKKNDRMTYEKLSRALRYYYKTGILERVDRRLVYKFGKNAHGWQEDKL
# Method in brief: as §1
# ETV3 = target: T12, ETV3 (Homo sapiens, UniProt P41162-2 1-143); settings: protein: recombinant; tags: N-terminal GST; dsDNA, one strand shown
# T12 sequence: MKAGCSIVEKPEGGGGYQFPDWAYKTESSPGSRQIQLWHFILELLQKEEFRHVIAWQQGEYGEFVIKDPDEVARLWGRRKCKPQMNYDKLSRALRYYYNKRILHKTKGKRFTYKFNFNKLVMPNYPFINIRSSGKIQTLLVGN
# Method in brief: as §1
# ETV6 = ETV6 (Homo sapiens, UniProt P41212 1-452); settings: protein: recombinant; tags: N-terminal GST; dsDNA, one strand shown
# Chain of ETV6 (P41212 whole entry): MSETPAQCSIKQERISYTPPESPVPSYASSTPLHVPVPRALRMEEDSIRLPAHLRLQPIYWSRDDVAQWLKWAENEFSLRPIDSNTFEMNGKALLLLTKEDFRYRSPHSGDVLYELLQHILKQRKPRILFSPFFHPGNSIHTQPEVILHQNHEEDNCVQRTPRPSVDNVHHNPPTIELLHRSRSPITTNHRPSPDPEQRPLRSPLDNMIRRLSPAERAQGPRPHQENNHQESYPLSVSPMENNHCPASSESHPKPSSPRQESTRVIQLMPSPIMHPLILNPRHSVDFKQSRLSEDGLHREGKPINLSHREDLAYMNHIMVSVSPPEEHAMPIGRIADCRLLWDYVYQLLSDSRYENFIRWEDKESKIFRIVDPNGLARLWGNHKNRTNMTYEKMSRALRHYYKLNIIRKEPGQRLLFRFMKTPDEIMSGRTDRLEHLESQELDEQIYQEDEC
# Method in brief: as §1
sequence,measurement,setting,value
GTTACT,binding signal,FEV,"1.17 fold enrichment (6-mer frequency, TF over GST control)"
same,binding signal,ETV5,"1.28 fold enrichment (6-mer frequency, TF over GST control)"
same,binding signal,HSF1,"1.03 fold enrichment (6-mer frequency, TF over GST control)"
same,binding signal,SPIC,"1.31 fold enrichment (6-mer frequency, TF over GST control)"
same,binding signal,ELF4,"1.18 fold enrichment (6-mer frequency, TF over GST control)"
same,binding signal,ELK4,"1.09 fold enrichment (6-mer frequency, TF over GST control)"
same,binding signal,ETV2,"1.19 fold enrichment (6-mer frequency, TF over GST control)"
same,binding signal,ELF3,"1.4 fold enrichment (6-mer frequency, TF over GST control)"
same,binding signal,CRX,"1.03 fold enrichment (6-mer frequency, TF over GST control)"
same,binding signal,ETV1,"1.17 fold enrichment (6-mer frequency, TF over GST control)"
same,binding signal,ERF,"1.24 fold enrichment (6-mer frequency, TF over GST control)"
same,binding signal,ETV3L,"1.1 fold enrichment (6-mer frequency, TF over GST control)"
same,binding signal,ETS2,"1.21 fold enrichment (6-mer frequency, TF over GST control)"
same,binding signal,SPDEF,"1.18 fold enrichment (6-mer frequency, TF over GST control)"
same,binding signal,ETV7,"1.25 fold enrichment (6-mer frequency, TF over GST control)"
same,binding signal,ELF5,"1.17 fold enrichment (6-mer frequency, TF over GST control)"
same,binding signal,ETV3,"1.28 fold enrichment (6-mer frequency, TF over GST control)"
same,binding signal,ETV6,"1.21 fold enrichment (6-mer frequency, TF over GST control)"

# Reference: publication PMC7862700, “An all-to-all approach to the identification of sequence-specific readers for epigenetic DNA modifications on cytosine”
